Assay outcomes: PubChem, National Center for Advancing Translational Sciences (NCATS)
In the library only some 1.3% were active in any assay of this set; here they are far more common.
AmpC inh no detg: qHTS Inhibitors of AmpC Beta-Lactamase (assay without detergent) | P00811 | AmpC nitrocefin hydrolysis, absorbance 480 nm, 0.0001% Triton | Potency, µM (highest dose often 57.1 µM), without a hit: at the highest dose activity change, negative = inhibition, most hits filed as inhibitors | 330,000 compounds, 0.52% hits | AID 485341, 2010;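 note: plate controls were no compound for no effect and no enzyme for full effect; nearly all actives have a fitted effect of over 20% in size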
Target sequence (P00811 whole entry, looked up): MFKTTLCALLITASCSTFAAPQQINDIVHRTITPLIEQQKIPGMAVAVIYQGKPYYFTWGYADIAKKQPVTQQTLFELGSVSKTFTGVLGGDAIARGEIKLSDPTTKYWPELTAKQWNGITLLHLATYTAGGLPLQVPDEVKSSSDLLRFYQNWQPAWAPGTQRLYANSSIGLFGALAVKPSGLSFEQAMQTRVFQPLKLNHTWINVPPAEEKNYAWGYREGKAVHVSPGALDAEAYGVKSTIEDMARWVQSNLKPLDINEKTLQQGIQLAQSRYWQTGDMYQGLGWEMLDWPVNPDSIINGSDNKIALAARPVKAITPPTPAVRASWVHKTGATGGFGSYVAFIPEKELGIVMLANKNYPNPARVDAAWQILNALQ
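AmpC (5.3 nM in the dispensed reagent) in 20 mM phosphate pH 7.0 with 0.01% (detergent screen) or 0.0001% Triton X-100 was preincubated with compounds for 15 min at room temperature. Nitrocefin was then added from an 800 uM solution, and hydrolysis was followed at 480 nm.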
SARS PLpro yeast: qHTS of Yeast-based Assay for SARS-CoV PLP; Potency, µM (highest dose often 32.9 µM), without a hit: at the top dose activity, positive = growth rescue, most hits filed as activators; AID 485353, 2010; S. cerevisiae expressing SARS-CoV PLpro, growth rescue; 330,000 compounds, 0.19% hits; calls by dose curve; note: 0% is about no effect; nearly all actives have a fitted effect of over 55% in size
Vaccinia Venus: qHTS for Stage-Specific Inhibitors of Vaccinia Orthopoxvirus: Venus Reporter Primary qHTS | Potency, µM (highest dose often 36.5 µM), inactives show at the highest dose activity change, negative = inhibition, most hits filed as inhibitors | 330,000 compounds, 0.46% hits | Vaccinia virus Venus reporter expression, fluorescence; calls by dose curve; tested in A549 cells; note: % is set by controls: 0 for no effect and ±100 for the full control effect; nearly all actives have a fitted effect of over 30% in size
AmpC inh detg: qHTS Inhibitors of AmpC Beta-Lactamase (assay with detergent); P00811; AmpC hydrolysis of nitrocefin, absorbance 480 nm, 0.01% Triton; Potency, µM (top dose mostly 114 µM), inactives show at the highest dose activity change, negative = inhibition, usual class: inhibitors; 370,000 compounds, 0.041% hits;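 note: 0% = no-compound wells and -100% = no-enzyme wells; nearly all actives have a fitted effect of over 25% in size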
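AmpC (5.3 nM in the dispensed reagent) in 20 mM phosphate pH 7.0 with 0.01% (detergent screen) or 0.0001% Triton X-100 was preincubated with compounds for 15 min at room temperature. Nitrocefin was then added from an 800 uM solution, and hydrolysis was followed at 480 nm.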
VACV mCherry inh: qHTS for Stage-Specific Inhibitors of Vaccinia Orthopoxvirus: mCherry Reporter Primary qHTS | Vaccinia virus mCherry reporter infection, fluorescence | Potency, µM (series often up to 36.5 µM), inactives show at the highest dose activity change, negative = inhibition, hits mostly inhibitors | 310,000 compounds, 0.63% hits; calls by dose curve; tested in A549 cells; note: % is set by controls: 0 for no effect and ±100 for the full control effect; nearly all actives have a fitted effect of over 35% in size
The depositor's hits bear a star; i = inactive; ? = inconclusive; . = not tested or not shown. Unless noted, calls come from the whole dose curve; as a rule, active = well fitted curve in the direction sought with a large enough effect; inconclusive = small, poorly fitted or top-dose-only effect, or another doubt; inactive = no such curve, though single readings can be large; an effect the other way counts as inactive or inconclusive. Potency is the fitted concentration of half-maximal effect.

SMILES	AmpC inh no detg	SARS PLpro yeast	Vaccinia Venus	AmpC inh detg	VACV mCherry inh
CC1CCCCC1NS(=O)(=O)c1ccc(S(=O)(=O)N2CCN(CCC#N)CC2)cc1 (configuration not stated)	44.7µM*	-2.0%	-8.9%	?	-8.2%
CC(=O)c1ccc(NC(=O)c2cc(CC(C)C)on2)cc1	50.1µM*	0.0%	4.0%	?	9.4%
Cc1nc(CN2CCN(C(=O)CC3(c4ccccc4Cl)CC(=O)N(C)C3=O)CC2)cs1 (configuration not stated)	.	.	1.7%	.	-6.6%
COc1cccc(Nc2nc(N)nc(CCl)n2)c1	-26.0%	-0.6%	?	3.9%	10µM*
NS(=O)(=O)c1ccc(NC(=O)COc2cccc3ccccc23)cc1	12.6µM*	0.9%	-15.5%	0.5%	i
O=C(N1CCOCC1)n1cnc2ccccc21	-3.6%	6.9%	-8.7%	-8.9%	-7.4%
CCc1c(C)nc2[nH]nc(-c3ccccc3)n2c1=O	-24.7%	-2.0%	-26.4%	-17.1%	.
Cc1ccccc1CN1CCc2nnc(C(C)NC(=O)c3cc(F)ccc3F)n2CC1 (configuration not stated)	.	.	-0.2%	.	i
O=C(CSc1nnc(SCc2cccc3ccccc23)s1)N/N=C/C=C/c1ccccc1[N+](=O)[O-]	14.1µM*	-4.9%	-8.6%	-2.4%	-13.7%
CC(C)Cc1cc(C(=O)Nc2cccnc2)no1	-5.0%	-6.7%	10.3%	?	9.3%
COC(=O)c1cc(CNC(=O)c2ccccn2)cc(NC(=O)c2ccccc2OC)c1	.	.	39.8%	.	15.1%
CC(C)(C)NC(=O)COC(=O)CNC(=O)C1CCCCC1	.	.	-9.3%	.	38.5%
Oc1ccccc1C=NNC(=S)Nc1ccc(F)cc1	.	.	?	.	5.62µM*
Cc1ccc(S(=O)(=O)CCC(=O)N(CCCN2CCOCC2)c2nc3ccccc3s2)cc1	165.1%	-1.4%	?	0.8%	14.1µM*
Cc1ccc(C(=O)Nc2ccc(C(=O)N/N=C/c3c[nH]c4ccccc34)cc2)cc1	-31.0%	-17.2%	-18.6%	?	i
Cc1cccc2c(Nc3ccc4c(c3)OCO4)nc(CN3CCC(N4CCCCC4)CC3)nc12	.	.	-11.6%	.	i
CC(C)C[C@@H]1NC(=O)[C@H](Cc2ccccc2)N(C)C(=O)[C@H](C)NC(=O)c2ccccc2NC(=O)[C@H](Cc2ccc(O)cc2)N(C)C1=O	-0.3%	1.1%	-23.6%	6.0%	?
CN(C)c1nc(N/N=C/c2ccccc2O)nc(Nc2ccc(F)cc2)n1	-37.2%	-21.7%	?	-3.2%	7.94µM*
Cc1c(C(=O)NC2CCCCCC2)sc2ncnc(NCC3CCCO3)c12 (configuration not stated)	.	.	-8.5%	.	-9.7%
COc1cc(CNc2ccccc2Oc2cc(=O)n(C)c(=O)n2C)cc(OC)c1OC	117.3%	7.0%	-16.9%	0.2%	-5.8%
C/C(CC(=O)Nc1ccc(Cl)cc1Cl)=N\NC(=O)c1ccco1	7.94µM*	-11.3%	-25.4%	-11.9%	?
CN(Cc1ccccc1)C(=O)[C@@H]1CCCN1C(=O)[C@@H]1CCCN1C(=O)c1cccc2ccccc12	.	.	-12.7%	.	i
Cc1ccc(C(C)C)c(OCc2ccc(C(=O)N/N=C/c3ccc(O)cc3O)cc2)c1	-32.2%	3.16µM*	?	-10.6%	1.58µM*
CC(C)(C)c1cc(CCC(=O)NNC(=S)NC(=O)c2ccccc2)cc(C(C)(C)C)c1O	1.58µM*	5.01µM*	.	-11.3%	.
COc1ccc(-n2c(CNC(=O)c3c(-c4ccccc4)noc3C)nnc2SC)cc1	.	.	-9.2%	.	i
SMILES	AmpC inh no detg	SARS PLpro yeast	Vaccinia Venus	AmpC inh detg	VACV mCherry inh
O=C(CSc1ccc(-c2nc3ccccc3[nH]2)cn1)Nc1ccc2c(c1)OCCO2	0.562µM*	1.9%	-24.5%	-2.7%	-9.7%
O=C(N1CCOCC1)n1nnc2ccccc21	12.6µM*	-9.9%	.	44.7µM*	.
CC(C)OC(=O)c1cc(C(=O)c2cc(F)ccc2O)coc1=N	-25.0%	15.0%	.	1.4%	.
CO/N=C(\C(=O)N[C@@H]1C(=O)N2C(C(=O)OCOC(=O)C(C)(C)C)=C(/C=C\c3scnc3C)CS[C@H]12)c1csc(N)n1	.	.	-4.7%	.	i
Cn1c(Oc2ccccc2NCc2cc(Br)ccc2O)cc(=O)n(C)c1=O	22.4µM*	-0.4%	?	?	.
CCCCCCCCCc1ccc(OCCOCCO)cc1	.	.	?	.	-21.2%
C[C@H]1[C@H](NC(=O)C(=NOC(C)(C)C(=O)O)c2csc(N)n2)C(=O)N1S(=O)(=O)O	5.01µM*	.	-17.8%	3.98µM*	i
Cc1ccc2nc(-c3ccc(SCC(=O)Nc4nnc(C)s4)nc3)[nH]c2c1	-56.6%	8.1%	11.2µM*	-5.8%	?
Cc1ccccc1-c1ccc(CN2CCc3nnc(CNC(=O)c4ccccn4)n3CC2)cc1	.	.	-11.1%	.	-17.8%
COCC(=O)Nc1cc(C(=O)N2CCCCC2c2nccn2C)cc2nc(-c3ccccc3)n(C)c12 (configuration not stated)	.	.	-23.8%	.	-25.2%
CCOC(=O)C/C(C)=N/NC(=O)CN(c1ccc(Br)cc1)S(=O)(=O)c1ccccc1	22.4µM*	9.6%	-12.0%	-0.7%	-13.1%
CCN(CC)S(=O)(=O)c1ccc(-c2nnc(SCC(C)=O)o2)cc1	30.7%	2.9%	.	-12.9%	.
CC(C)C(NC(=O)c1ccoc1)c1nnc2n1CCN(Cc1ccc3c(c1)Cc1ccccc1-3)CC2 (configuration not stated)	.	.	-2.8%	.	-6.9%
COc1ccc(O)c(CN2CCC3(CC2)c2ccccc2[C@@H](NC(=O)c2cccc(F)c2)[C@@H]3OC)c1	.	.	-7.0%	.	-17.8%
CCC[C@H]1NC(=O)[C@H](C)N(C)C(=O)C(C)(C)C(=O)C(C)NC(=O)[C@H](Cc2ccc(OC)cc2)N(C)C(=O)[C@H](C(C)C)N(C)C(=O)CNC(=O)[C@H](CC(C)C)N(C)C(=O)CNC(=O)[C@H]([C@@H](C)CC)OC(=O)[C@H]1C (some centres not stated)	199.2%	-3.0%	0.316µM*	.	?
N#CCCN1CCN(S(=O)(=O)c2ccc(S(=O)(=O)N3CCOCC3)cc2)CC1	-9.3%	18.6%	.	?	.
CCN(CC)S(=O)(=O)c1ccc(-c2nnc(SCc3nnc(-c4ccc(C)cc4)o3)o2)cc1	-12.4%	1.3%	?	-12.1%	0.0011µM*
O=C(CSc1nnc(SCc2ccc(Cl)cc2)s1)N/N=C/c1c[nH]c2ccccc12	-15.2%	11.3%	11.2µM*	?	?
Cc1nc(NCc2cnn(C)c2C)sc1-c1ccn(CC2COc3ccccc3O2)n1 (configuration not stated)	.	.	-3.2%	.	-11.8%
COc1ccc(-n2c(CCNC(=O)c3ccccc3C(F)(F)F)nnc2SC)cc1	.	.	21.5%	.	2.5%
